Assay results taken from PubChem BioAssay (NCI).
“And” between values parts separate entries of the source, which are not always exact repeats. Equal entries are not always repeated. Compounds without any hit were thinned out: in the full panel of roughly 83,000, 20% have a hit.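 Testing used 96-well plates and a 48-hour single-concentration exposure. Example: -40 means 40% of the starting cells died.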 The source made the active and inactive calls.

tested on: A498 renal; test: NCI-60 one-dose screen, 48 h (100 = growth as untreated, 0 = no growth, -100 = all killed); details: 10 µM
Method: Growth inhibition of the A498 human tumor cell line is measured as a screen for anti-cancer activity. Cells are grown in 96 well plates and exposed to the test compound for 48 hours. Compounds are tested at a single concentration, which is 10^-5 M for most compounds. The reported endpoint is percent growth (GI% or GIPRCNT), where numbers from 0 - 100% represent growth inhibition, and numbers from -100% - 0 represent cell death. For example, a value of 40 represents 60% growth inhibition. A value of 0 means no net growth occurred over the course of the experiment. A value of -40 indicates 40% of cells at the beginning of the experiment died by the end of the experiment. A value of -100 means all cells are dead at the end of the experiment.
NCI-60 Human Tumor Cell Lines Screen was performed using the standard one-dose NCI protocol, which is described in more detail at https://dtp.cancer.gov/discovery_development/nci-60/default.htm.
Compounds with GIPRCNT values below 10 were considered active. Activity score was based on GIPRCNT using the following formula: […]
Score is 0 for GIPRCNT values of 100 or above, 50 for GIPRCNT values of 0, and 100 for GIPRCNT values of -100.

Row | SMILES | growth
1 | O=C(Nc1c(Cl)cccc1Cl)Oc1cccc2cccnc12 | 98.2% (inactive)

same assay, conditions: 10 µM unless noted

Row | SMILES | growth
2 | CNc1ccc(N)cc1 | 120% (inactive)
3 | CNC(=O)N/N=C/c1ccc([N+](=O)[O-])o1 | 102% (inactive)
4 | NC1=CC(=O)c2ccccc2C1=O | 90% (inactive)
5 | Nc1ncnc2c1ncn2C1OC(CO)C(O)C1O (stereo not given) | 123% (inactive) and 107% (inactive) and 128% (inactive)
6 | O=C1c2ccccc2C(=O)N1c1ccccc1 | 109% (inactive)
7 | CC(C)c1ccc2nc3ccc(C(=O)NCCN4CCN(c5ccccc5)CC4)cn3c(=O)c2c1 | 81.8% (inactive)
8 | COc1cc(/C=C/C(C)=O)ccc1O | 79.1% (inactive) and 116% (inactive)
9 | c1ccc2c(c1)Nc1cc3ccccc3cc1N2 | 81.9% (inactive)
10 | COc1ccc(N=N/N=c2\sc3cc(OC)ccc3n2C)cc1 | 97% (inactive)
11 | CN(C)c1ccc(/C=N/N=C(\C#N)[S][Sn]([Cl])([c]2ccccc2)[c]2ccccc2)cc1 | 32% (inactive)
12 | CCCCCCCCCCCCCCNCc1ccccc1 | 92.7% (inactive)
13 | CCOc1ccc(-c2nc3ccc(-c4nc5ccc(N6CCN(C)CC6)cc5[nH]4)cc3[nH]2)cc1 | -91.6% (active)
14 | N#CSCC(=O)c1ccc(Cl)cc1 | 83.7% (inactive)
15 | CC(C)(C)c1ccc(O)c(C2CCCCC2)c1 | 107% (inactive)
16 | O=C1NC(=O)/C(=C/C=C/c2ccccc2)S1 | 69.7% (inactive)
17 | O=C1OCc2cccc3cccc1c23 | 83.5% (inactive)
18 | Cn1c2c(c3ccccc31)CCN1C[C@@H]3CCCC[C@H]3C[C@@H]21 | -5.89% (active)
19 | CCCCCCCCCCCCCCCCOP(=O)([O-])OCC[N+](C)(C)C | 3.51% (active)
20 | C[n+]1c(/C=C/c2ccc([N+](=O)[O-])cc2)ccc2ccccc21 | 92.4% (inactive)

Row | SMILES | growth
21 | CNc1ccc2c(c1)c1ccccc1n2C | 88.8% (inactive)
22 | CCN1/C(=C\c2cc[n+](CC)c3ccccc23)C=Cc2ccccc21 | -20.2% (active)
23 | C1=C(c2ccccc2)C(c2ccc(OCCN3CCCCC3)cc2)Oc2ccccc21 (stereo not given) | 94% (inactive)
24 | O=C(O)c1ccc2c3c(ncnc13)-c1ccccc1C2=O | -2.38% (active)
25 | CC(=Nc1ccc(N(C)C)cc1)c1ccccc1 | 70.4% (inactive)
26 | O=[N+]([O-])c1ccc(N=Nc2ccc(O)cc2O)cc1 | 13.8% (inactive)
27 | CCN(CC)CCOc1ccc(-c2nc3cc(Cl)ccc3s2)cc1 | -0.459% (active)
28 | O=[N+]([O-])c1ccc2c(N=Nc3ccc4ccccc4c3O)c(O)cc(S(=O)(=O)O)c2c1 | 108% (inactive)
29 | O=C1C2=C(Nc3cc([N+](=O)[O-])ccc3N2)OC1c1c2ccccc2cc2ccccc12 (stereo not given) | 104% (inactive)
30 | CCCCCCCCCCCCCCCCN(CC)CC | 107% (inactive)
31 | CC(=O)ON=C1C=CC(=C(C#N)c2ccccc2)C=C1 | 102% (inactive)
32 | CCC(CCCN(CC)CCc1ccccc1)OC(=O)c1cc(OC)c(OC)c(OC)c1 (stereo not given) | 60.2% (inactive)
33 | Cc1cc(N)c2ccccc2[n+]1CCCCCCCCCC[n+]1c(C)cc(N)c2ccccc21 | -7.94% (active)
34 | CN=C(N)N/N=C(\C)c1ccc2c(c1)Cc1cc(/C(C)=N/NC(N)=NC)ccc1-2 | -32.7% (active)
35 | Oc1c(Cl)cc(Cl)c2cccnc12 | 67.6% (inactive) and 66.6% (inactive)
36 | Oc1c(Br)cc(Cl)cc1C(c1cc(Cl)cc(Br)c1O)C(Cl)(Cl)Cl | -12.4% (active)
37 | CCN(CC)CC(C)(C)C(=O)/C=C/c1ccc(Cl)c(Cl)c1 | -24.3% (active)
38 | N#Cc1ccc([N+](=O)[O-])o1 | 98.5% (inactive)
39 | CN(Cc1cnc2nc(N)nc(N)c2n1)c1ccc(C(=O)NC(CCC(=O)O)C(=O)O)cc1 (stereo not given) | 35.4% (inactive)

same assay, conditions: 100 µM

Row | SMILES | growth
40 | O=C(Nc1c(Cl)cccc1Cl)Oc1cccc2cccnc12 | 94.5% (inactive)
